Assay [1] deals with T1, Methionyl-tRNA synthetase, putative (Leishmania donovani (strain BPK282A1)) (UniProt E9BF75).
T1 sequence (whole entry): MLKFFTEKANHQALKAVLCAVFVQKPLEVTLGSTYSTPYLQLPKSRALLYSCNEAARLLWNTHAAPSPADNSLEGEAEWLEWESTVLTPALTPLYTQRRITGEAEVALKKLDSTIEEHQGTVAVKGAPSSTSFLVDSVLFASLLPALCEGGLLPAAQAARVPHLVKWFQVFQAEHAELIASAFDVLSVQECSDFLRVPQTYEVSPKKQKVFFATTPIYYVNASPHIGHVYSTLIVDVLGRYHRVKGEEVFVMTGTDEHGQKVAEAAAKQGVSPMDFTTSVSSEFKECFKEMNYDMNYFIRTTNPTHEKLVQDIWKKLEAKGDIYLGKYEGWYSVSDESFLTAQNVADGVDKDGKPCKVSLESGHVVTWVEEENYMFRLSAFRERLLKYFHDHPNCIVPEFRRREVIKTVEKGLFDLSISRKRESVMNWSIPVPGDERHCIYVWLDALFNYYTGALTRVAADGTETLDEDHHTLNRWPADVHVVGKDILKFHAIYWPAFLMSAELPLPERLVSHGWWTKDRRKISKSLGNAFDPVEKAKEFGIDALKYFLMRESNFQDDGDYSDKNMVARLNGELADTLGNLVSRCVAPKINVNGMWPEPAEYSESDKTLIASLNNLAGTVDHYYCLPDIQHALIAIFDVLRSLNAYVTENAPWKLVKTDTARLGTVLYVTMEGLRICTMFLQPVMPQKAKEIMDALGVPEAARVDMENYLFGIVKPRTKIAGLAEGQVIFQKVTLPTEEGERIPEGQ
Description: Leishmania donovani Methionine tRNA synthetase (LdMetRS):v7. Dose response assay. It is filed as functional. Further details: conc 80 nM, time 150 minutes.

For assay [2], the target named is Protein translocase subunit SecA (Escherichia coli (strain K12)) (UniProt P10408). Description: Assay to Identify E. coli SecA ATPase Inhibitors. The assay is classed as functional. Further details: scale not given: direction of the effect not stated beside the values. Conditions: 30 µM.
Protein translocase subunit SecA (Escherichia coli (strain K12)), sequence (P10408 whole entry): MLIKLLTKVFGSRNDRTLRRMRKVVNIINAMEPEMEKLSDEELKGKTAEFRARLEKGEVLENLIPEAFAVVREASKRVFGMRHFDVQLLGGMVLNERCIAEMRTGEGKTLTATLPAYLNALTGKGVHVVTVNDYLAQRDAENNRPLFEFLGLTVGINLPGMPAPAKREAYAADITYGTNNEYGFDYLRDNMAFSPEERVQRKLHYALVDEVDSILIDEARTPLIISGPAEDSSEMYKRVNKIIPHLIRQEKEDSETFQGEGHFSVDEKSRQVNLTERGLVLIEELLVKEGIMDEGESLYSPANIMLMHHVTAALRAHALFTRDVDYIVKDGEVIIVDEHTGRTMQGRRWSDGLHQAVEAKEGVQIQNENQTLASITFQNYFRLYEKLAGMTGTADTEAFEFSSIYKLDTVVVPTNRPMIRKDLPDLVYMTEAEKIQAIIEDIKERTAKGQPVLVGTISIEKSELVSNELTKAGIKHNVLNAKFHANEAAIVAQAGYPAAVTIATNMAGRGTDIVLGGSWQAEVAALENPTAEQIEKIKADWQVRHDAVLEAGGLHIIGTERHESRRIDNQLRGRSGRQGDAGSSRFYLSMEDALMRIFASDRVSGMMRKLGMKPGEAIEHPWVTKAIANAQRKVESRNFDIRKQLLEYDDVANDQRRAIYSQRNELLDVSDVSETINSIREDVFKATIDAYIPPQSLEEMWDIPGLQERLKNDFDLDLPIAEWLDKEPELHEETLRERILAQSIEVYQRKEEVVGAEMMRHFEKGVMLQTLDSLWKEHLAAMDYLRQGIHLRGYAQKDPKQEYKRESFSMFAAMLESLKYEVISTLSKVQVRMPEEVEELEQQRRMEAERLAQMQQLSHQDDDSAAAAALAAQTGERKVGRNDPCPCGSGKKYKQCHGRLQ
The target in assay [3] is T2, Ubiquitin-activating enzyme e1, putative (Leishmania donovani (strain BPK282A1)) (UniProt E9BSI1).
T2 sequence (whole entry): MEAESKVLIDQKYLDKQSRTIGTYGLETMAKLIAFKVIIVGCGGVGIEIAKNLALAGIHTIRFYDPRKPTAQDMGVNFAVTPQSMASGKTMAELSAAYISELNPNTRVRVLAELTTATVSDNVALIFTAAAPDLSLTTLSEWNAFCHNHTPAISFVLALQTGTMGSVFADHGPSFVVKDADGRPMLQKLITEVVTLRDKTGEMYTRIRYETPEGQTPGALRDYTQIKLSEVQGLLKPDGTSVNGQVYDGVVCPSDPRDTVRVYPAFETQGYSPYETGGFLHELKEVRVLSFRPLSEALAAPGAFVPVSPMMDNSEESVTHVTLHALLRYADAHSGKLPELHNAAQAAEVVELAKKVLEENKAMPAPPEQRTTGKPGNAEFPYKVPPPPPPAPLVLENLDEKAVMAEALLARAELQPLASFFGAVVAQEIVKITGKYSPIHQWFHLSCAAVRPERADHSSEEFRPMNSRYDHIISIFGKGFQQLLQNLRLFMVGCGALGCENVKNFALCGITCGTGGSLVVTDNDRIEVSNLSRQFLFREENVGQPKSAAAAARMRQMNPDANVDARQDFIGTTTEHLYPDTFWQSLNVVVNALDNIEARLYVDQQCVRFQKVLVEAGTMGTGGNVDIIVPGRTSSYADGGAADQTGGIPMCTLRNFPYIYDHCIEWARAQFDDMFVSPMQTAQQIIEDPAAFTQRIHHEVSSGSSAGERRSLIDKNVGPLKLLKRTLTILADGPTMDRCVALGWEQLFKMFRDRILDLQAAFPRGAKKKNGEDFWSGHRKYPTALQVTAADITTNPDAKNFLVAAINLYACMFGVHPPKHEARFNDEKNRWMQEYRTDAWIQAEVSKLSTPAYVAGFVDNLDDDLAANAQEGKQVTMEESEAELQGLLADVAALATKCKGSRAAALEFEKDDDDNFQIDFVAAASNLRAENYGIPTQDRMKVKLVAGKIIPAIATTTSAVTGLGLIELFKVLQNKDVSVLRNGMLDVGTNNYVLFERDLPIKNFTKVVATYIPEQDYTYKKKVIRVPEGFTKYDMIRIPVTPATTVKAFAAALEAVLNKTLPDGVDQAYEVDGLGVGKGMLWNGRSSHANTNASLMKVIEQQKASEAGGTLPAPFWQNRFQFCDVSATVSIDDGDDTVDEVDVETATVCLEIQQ
Description: Leishmania donovani Ubiquitin Activating Enzyme (LdE1). It is filed as functional. Further details: scale not given: direction of the effect not stated beside the values. Conditions: 30 µM.

For assay [4], the target named is T3, Aspartate--tRNA(Asp/Asn) ligase (Mycobacterium tuberculosis (strain ATCC 25618 / H37Rv)) (UniProt P9WFW3). Note: in the data most compounds retested in dose-response had high values.
T3 sequence (whole entry): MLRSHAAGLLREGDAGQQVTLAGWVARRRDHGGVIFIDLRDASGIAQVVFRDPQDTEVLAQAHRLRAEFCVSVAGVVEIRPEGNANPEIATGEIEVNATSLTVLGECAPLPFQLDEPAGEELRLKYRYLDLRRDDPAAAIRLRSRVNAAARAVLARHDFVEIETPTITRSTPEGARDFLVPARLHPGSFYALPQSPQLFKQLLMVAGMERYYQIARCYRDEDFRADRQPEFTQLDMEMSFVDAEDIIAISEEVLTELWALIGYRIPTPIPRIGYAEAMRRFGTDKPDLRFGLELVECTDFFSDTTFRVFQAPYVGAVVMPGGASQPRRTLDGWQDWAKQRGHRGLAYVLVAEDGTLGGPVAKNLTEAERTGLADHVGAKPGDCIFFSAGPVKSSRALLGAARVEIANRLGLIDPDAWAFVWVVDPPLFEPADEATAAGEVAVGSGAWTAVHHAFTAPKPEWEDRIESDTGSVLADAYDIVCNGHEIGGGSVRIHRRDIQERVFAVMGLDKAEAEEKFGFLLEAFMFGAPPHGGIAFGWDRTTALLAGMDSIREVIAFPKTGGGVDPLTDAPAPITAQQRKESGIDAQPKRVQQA
Description: Assay for Asp RNA synthetase-1 from Mycobacterium tuberculosis. The assay is classed as functional. The arrangement: scale not given: direction of the effect not stated beside the values. As to conditions: 30 µM.

Assay [5] concerns the target AMP-activated protein kinase, AMPK (Homo sapiens) (UniProt P54646+O43741+P54619+Q9UGJ0+Q9Y478+Q13131+Q9UGI9). Description: AMP-dependent Kinase enzyme assay. An in vitro enzyme assay that detects ADP turnover that is directly proportional to AMPK activity. This uses naive AMPK that is activated during the assay with MK-8722. The assay is classed as functional. Further details: scale not given: direction of the effect not stated beside the values. Conditions: 30 µM.

The target of assay [6] is Sialic acid-binding Ig-like lectin 9 (Homo sapiens) (UniProt Q9Y336). Description: Hs-Siglec9 ALPHAscreen SOP 20170721. Further details: scale not given: direction of the effect not stated beside the values. As to conditions: 10 µM. In general terms: Alpha assays give light when donor and acceptor beads are brought close together.
Sialic acid-binding Ig-like lectin 9 (Homo sapiens), sequence (Q9Y336 whole entry): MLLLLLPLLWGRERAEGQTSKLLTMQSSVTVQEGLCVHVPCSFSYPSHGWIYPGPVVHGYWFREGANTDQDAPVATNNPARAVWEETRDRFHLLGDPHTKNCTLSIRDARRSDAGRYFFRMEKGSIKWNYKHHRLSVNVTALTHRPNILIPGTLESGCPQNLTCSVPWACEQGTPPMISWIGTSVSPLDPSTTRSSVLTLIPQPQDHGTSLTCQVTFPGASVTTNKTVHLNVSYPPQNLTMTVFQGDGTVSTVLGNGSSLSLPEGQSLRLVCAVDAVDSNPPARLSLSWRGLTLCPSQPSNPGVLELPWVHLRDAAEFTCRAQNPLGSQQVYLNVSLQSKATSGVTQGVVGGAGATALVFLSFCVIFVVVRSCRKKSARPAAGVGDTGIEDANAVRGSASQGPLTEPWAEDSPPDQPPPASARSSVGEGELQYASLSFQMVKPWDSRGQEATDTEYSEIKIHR
The next assay has as its system Trypanosoma cruzi. Description: Trypanosoma cruzi phosphomannomutase and mannose-1-phosphate guanylyltransferase assay. The assay is classed as functional. Further details: scale not given: direction of the effect not stated beside the values. Conditions: 10 µM.
Assay [7] has as its target T4, Arginase-2, mitochondrial (Homo sapiens) (UniProt P78540).
T4 sequence (whole entry): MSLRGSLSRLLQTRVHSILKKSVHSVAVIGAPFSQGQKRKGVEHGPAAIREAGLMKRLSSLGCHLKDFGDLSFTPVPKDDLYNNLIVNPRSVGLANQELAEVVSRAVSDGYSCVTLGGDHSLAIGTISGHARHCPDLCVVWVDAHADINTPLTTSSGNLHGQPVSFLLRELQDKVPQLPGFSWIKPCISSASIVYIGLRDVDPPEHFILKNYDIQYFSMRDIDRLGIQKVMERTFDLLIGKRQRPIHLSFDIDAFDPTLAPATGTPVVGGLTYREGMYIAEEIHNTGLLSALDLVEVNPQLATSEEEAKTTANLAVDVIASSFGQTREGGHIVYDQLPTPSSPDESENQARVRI
Description: in vitro enzyme assay to detect the production of urea directly proportional to the activity of Arginase II. Further details: scale not given: in the data most compounds retested in dose-response had high values. The assay is classed as functional.

Assay [8] has as its target T5, Proteasome subunit beta (Trypanosoma cruzi) (UniProt O96673).
T5 sequence (whole entry): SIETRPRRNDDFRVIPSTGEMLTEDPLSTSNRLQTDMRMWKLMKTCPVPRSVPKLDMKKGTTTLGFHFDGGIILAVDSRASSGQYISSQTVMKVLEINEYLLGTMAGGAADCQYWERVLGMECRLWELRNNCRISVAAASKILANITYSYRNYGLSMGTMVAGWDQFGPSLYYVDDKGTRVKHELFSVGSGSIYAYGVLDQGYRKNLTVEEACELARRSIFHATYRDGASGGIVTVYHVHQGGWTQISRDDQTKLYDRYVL
Description: Trypanosoma cruzi proteasome chymotrypsin-like activity (TcProtChymo) assay. It is filed as functional. The arrangement: scale not given: in the data most compounds retested in dose-response had high values. Conditions: 9.37 µM.

The species entered for the next assay is Homo sapiens. Description: To identify inhibition of the IFN signalling (Jak-Stat) pathway via expression of an eGFP reporter gene under the control of an IFN-stimulated response element (ISRE) containing MxA promoter. The assay is classed as functional. The arrangement: scale not given: direction of the effect not stated beside the values. As to conditions: 30 µM. In general terms: A reporter such as luciferase makes a cellular process visible.

Assay [9] has as its target Shiga toxin 2 (Escherichia coli O157:H7) (UniProt P09385+P09386). Description: E. coli 0.157:H7 Shiga Toxin SOP - stx2 screening assay. It is filed as functional. Further details: scale not given: direction of the effect not stated beside the values. Conditions: 30 µM.
The target of assay [10] is T6, Tyrosyl-tRNA synthetase, putative (Trypanosoma cruzi (strain CL Brener)) (UniProt Q4DSP6).
T6 sequence (whole entry): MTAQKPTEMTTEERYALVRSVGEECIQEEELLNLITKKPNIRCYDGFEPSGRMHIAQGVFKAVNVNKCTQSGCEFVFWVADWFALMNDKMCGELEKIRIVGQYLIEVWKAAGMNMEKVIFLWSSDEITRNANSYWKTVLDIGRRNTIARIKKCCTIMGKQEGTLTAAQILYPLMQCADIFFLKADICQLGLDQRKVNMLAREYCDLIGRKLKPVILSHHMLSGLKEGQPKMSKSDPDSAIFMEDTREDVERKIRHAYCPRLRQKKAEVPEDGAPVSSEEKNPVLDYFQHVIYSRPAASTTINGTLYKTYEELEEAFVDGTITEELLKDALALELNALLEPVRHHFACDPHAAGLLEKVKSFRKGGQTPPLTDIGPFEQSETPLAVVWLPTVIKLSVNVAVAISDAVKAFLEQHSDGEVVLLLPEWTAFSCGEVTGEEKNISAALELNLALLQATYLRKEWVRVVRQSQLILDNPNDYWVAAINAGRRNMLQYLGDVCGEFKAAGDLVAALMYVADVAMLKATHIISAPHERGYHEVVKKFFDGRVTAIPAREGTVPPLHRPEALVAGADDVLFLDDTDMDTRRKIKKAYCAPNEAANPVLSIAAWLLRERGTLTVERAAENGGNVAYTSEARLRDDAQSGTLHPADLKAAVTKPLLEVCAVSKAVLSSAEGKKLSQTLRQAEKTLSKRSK
Description: Trypanosoma cruzi tyrosyl tRNA synthetase (TcYRS) _High Tyrosine SOP. It is filed as functional. Further details: scale not given: in the data most compounds retested in dose-response had high values. As to conditions: 30 µM.

In assay [11] the target is T6, Tyrosyl-tRNA synthetase, putative (Trypanosoma cruzi (strain CL Brener)). Description: Trypanosoma cruzi tyrosyl tRNA synthetase (TcYRS) SOP. As to conditions: 30 µM. It is filed as functional. Further details: scale not given: direction of the effect not stated beside the values.
Assay [12] has as its target Chromo domain-containing protein 1 (Saccharomyces cerevisiae (strain ATCC 204508 / S288c) (Baker's yeast)) (UniProt P32657). Description: ScCHD-1 Enzyme Inhibition Assay. The assay is classed as functional. The arrangement: scale not given: in the data most compounds retested in dose-response had high values. As to conditions: 30 µM.

For some assays here: Entries with a potency or affinity are not part of this list.

Chromo domain-containing protein 1 (Saccharomyces cerevisiae (strain ATCC 204508 / S288c) (Baker's yeast)), sequence (P32657 whole entry, the tested form may be a part): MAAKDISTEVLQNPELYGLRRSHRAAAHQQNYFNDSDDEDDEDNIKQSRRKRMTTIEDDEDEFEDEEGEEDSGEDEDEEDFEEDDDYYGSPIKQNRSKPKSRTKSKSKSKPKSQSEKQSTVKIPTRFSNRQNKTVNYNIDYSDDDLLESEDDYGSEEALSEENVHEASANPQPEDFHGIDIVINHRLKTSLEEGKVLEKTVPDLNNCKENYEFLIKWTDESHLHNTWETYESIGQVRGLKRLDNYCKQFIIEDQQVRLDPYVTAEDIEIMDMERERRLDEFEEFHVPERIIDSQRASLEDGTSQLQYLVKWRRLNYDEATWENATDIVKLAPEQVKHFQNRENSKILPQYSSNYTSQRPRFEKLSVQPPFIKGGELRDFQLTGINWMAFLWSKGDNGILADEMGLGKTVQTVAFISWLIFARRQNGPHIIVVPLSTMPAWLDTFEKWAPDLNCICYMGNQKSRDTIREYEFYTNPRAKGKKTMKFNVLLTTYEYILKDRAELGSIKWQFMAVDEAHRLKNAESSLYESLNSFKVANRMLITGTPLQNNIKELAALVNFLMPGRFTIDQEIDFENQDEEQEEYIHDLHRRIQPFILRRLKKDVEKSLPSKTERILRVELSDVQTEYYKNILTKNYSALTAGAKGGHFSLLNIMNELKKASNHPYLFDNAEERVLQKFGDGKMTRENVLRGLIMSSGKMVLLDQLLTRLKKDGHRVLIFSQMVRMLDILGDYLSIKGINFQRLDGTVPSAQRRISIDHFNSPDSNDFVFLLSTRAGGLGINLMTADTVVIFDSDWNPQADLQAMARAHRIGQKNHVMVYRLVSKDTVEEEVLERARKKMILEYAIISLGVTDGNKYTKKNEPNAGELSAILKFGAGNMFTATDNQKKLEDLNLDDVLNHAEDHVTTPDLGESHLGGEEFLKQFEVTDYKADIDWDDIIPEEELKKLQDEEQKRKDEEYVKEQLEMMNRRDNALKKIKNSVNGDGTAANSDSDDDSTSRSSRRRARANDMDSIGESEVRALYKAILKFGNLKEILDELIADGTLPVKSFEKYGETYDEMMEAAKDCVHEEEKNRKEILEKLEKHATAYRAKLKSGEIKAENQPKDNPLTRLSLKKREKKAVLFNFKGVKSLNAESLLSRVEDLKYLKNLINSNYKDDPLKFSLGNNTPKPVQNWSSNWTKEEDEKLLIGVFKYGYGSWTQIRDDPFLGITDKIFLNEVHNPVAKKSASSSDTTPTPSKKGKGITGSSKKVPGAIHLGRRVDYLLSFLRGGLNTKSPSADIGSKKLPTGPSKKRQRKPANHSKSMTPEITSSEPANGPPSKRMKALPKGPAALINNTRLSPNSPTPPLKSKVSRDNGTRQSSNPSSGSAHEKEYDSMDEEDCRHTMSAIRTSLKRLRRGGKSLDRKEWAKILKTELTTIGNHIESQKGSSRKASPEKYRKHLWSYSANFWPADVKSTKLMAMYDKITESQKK

Regarding `COC(=O)Nc1cc(Cl)cc(Cl)c1`, the PXC50 in assay [1] (MAX_EFFECT 8.423326134) and in assay [1] (MAX_EFFECT 23.76425856) was less than 3 throughout.

In the case of `O=C1CSC(c2ccsc2)c2c(n(C3CCOCC3)[nH]c2=O)N1` (stereo unspecified), the Percent Effect in [2] is -1.28%; in assay [3], 14.7%; in assay [4] it was -2.38%; in assay [5], -5.51%; in assay [6] it was 3.3%; in the assay on Trypanosoma cruzi, -0.589%. The Percent Effect in assay [7] (30 µM) was 7.03%; in assay [7] (33.3 µM), 94.2%; in assay [8], 8.13%; in the assay listed under Homo sapiens, 6.12%; in assay [9], -12.8%; in assay [10], 6.35%. Also, the Percent Effect in assay [11] was 12.8%; in assay [12], -11.9%.

In the case of `Cc1nc(N2C[C@@H]3CCN(C)[C@@H]3C2)c2ccsc2n1`, the PXC50 in assay [1] (MAX_EFFECT 4.081632653) and in assay [1] (MAX_EFFECT 6.313131313) was less than 4 in each case.

As to `Clc1cc(CN2CCCN3CCCC3C2)c2ncccc2c1` (stereo unspecified), the PXC50 was determined as 4.18 in [1] (BOTTOM 3.20477061, HILLSLOPE 1.084567425, MAX_EFFECT 62.37623762, TOP 100.0); 4.08 in assay [1] (BOTTOM 6.472550683, HILLSLOPE 0.834102773, MAX_EFFECT 67.39130435, TOP 100.0); 4.1 in [1] (BOTTOM 6.940148658, HILLSLOPE 1.034617946, MAX_EFFECT 59.85663082, TOP 100.0).

`Cc1nc(N2CCN(C(=O)C(C)C)CC2)c2c3c(sc2n1)CC(C)CC3` (stereo unspecified): the PXC50 in assay [1] (MAX_EFFECT 28.46347607) and in [1] (MAX_EFFECT 29.26208651) was less than 4 throughout.

As to `Clc1ccccc1Nc1ncnc(-n2cccc2)n1`, in assay [1] (MAX_EFFECT 8.148148148), the PXC50 was less than 4.

Turning to `Cc1cc(Cl)cc(Cl)c1O`, the PXC50 in assay [1] (MAX_EFFECT 7.127429806) and in assay [1] (MAX_EFFECT 14.63878327) was less than 3 in each case.

These data come from ChEMBL document CHEMBL3988442, “University of Dundee, Small-Polar-MMV Screening Library” (2021).
